Here are results for 40 compounds from PubChem BioAssay (Tox21).

Active and inactive are the calls of the source. The call rests on the fitted dose curve; in most records, active means well fitted curve in the direction sought with a large enough effect in the repeat runs; inconclusive means weak or mixed curves; inactive means flat fitted curve, though single readings scatter.

The nature of this assay: qHTS assay to test for compound auto fluorescence at 460 nm (blue) in HEK293 cell free culture (AID 720681). The following applies: cell-free medium, autofluorescence 405/460 nm (blue); series mostly up to 91.3 µM. From the text:
U.S. Tox21 Program National Center for Advancing Translational Sciences [NCATS] NIH Chemical Genomics Center [NCGC] U.S. Environmental Protection Agency [EPA] National Institutes of Environmental Health Sciences [NIEHS] National Toxicology Program [NTP] U.S. Food and Drug Administration [FDA] Tox21 Assay Overview: Compound auto fluorescence often interferes with screening of the compound library against various biological targets and signaling pathways. Some of these compounds may have fluorophoric properties. Such properties may interfere with the assay outputs resulting in false positives and/or negatives. To decrease such complications and ensure the compound activities are relevant in terms of biological response, the Tox21 10K compound library was screened for auto fluorescence. From the fluorophores used as reporter signals in our screening assays, the auto fluorescence equivalencies of compounds against three fluorophores have been evaluated: Triamterene, Fluorescein and Rose Bengal sodium for blue, green and red fluorescence, respectively. The fluorescence intensities were measured using Excitation/Emission wavelengths at 405/460nm, 485/535nm and 540/590nm for blue, green and red labels, respectively. This assay includes the blue fluorescence data.
Tox21 Assay Protocol Summary: 5 uL of culture medium (DMEM containing 10% FBS) per well was dispensed into black wall/clear bottom 1536-well plates using a Multidrop Combi Dispenser (ThermoFisher Scientific, Waltham, MA). After 23 nL compound or DMSO vehicle was transferred into assay plate by a pintool work station (Kalypsys, San Diego, CA), fluorescence intensities in the assay plates were measured by an Envision (PerkinElmer, Shelton, CT) plate reader using three labels for measuring blue, green and red fluorescence at […] 460, 535 and 590nm respectively.
For `CC(C)O.CC(C)O.OCCN(CCO)CCO.OCCN(CCO)CCO.[Ti]`, the compound was called inactive.

On to `Cn1sc(Cl)cc1=O`, for which the call was inactive. Next, `OC(c1ccc(Cl)cc1)(c1ccc(Cl)cc1)c1cccnc1`: “inactive”; `O=C(NC(=O)c1c(F)cccc1F)Nc1ccc(OC(F)(F)C(F)OC(F)(F)F)c(Cl)c1` (stereo not given): “inactive”. In the case of `CS/C(C)=N/OC(=O)N(C)SN(C)C(=O)O/N=C(\C)SC`, the outcome was inactive.

As to `CC[C@H]1C[C@H]2[C@@H]3CCC4=CC(=O)CC[C@@H]4[C@H]3CC[C@]2(C)[C@H]1O`, the result was inactive.

Turning to `O=[N+]([O-])c1cc(C(F)(F)F)cc([N+](=O)[O-])c1Cl`, the outcome was inactive. Next, `CCOc1ccc(C(C)(C)COCc2cccc(Oc3ccccc3)c2)cc1`: “inactive”.

For the compound `O=C(CCl)c1ccc(Cl)cc1Cl`, the result was inactive. For `NCC(CC(=O)O)c1ccc(Cl)cc1` (stereo not given), the outcome was inactive. On to `O=S1OC[C@@H]2[C@H](CO1)[C@]1(Cl)C(Cl)=C(Cl)[C@@]2(Cl)C1(Cl)Cl` (stereo not given in full), for which the result was inactive. As for `Nc1nc(=S)[nH][nH]1`, the entry is “inactive”.

As for `Cc1ccc(N)cc1C`, the compound was called inactive. Next, `O=NN1CCCCCC1`: “inactive”; `CC(=O)[C@H]1CC[C@H]2[C@@H]3CC[C@H]4C[C@](C)(O)CC[C@]4(C)[C@H]3CC[C@]12C`: “inactive”; `O=C(N[C@H](c1ccccc1)[C@@H]1CN2CCC1CC2)c1c(Cl)ccc(C(F)(F)F)c1Cl`: “inactive”.

Consider `C(=NC1CCCCC1)=NC1CCCCC1`, for which the result was inactive. For `C[N+](C)(C)CCCl`, the call was inactive. As for `COc1c(C(C)(C)C)cc([N+](=O)[O-])c(C)c1[N+](=O)[O-]`, the entry is “inactive”; as for `CC(C)(Cl)[N+](=O)[O-]`, “inactive”. Next, `C=CC(C)=O`: “inactive”; `BrCCCCBr`: “inactive”; `CC/C(=N\OC/C=C/Cl)C1=C(O)CC(C2CCOCC2)CC1=O` (stereo not given): “inactive”. For the compound `ClP(Cl)(Cl)(Cl)Cl`, the call was inactive. In the case of `CCOC(=O)C(Cl)C(C)=O` (stereo not given), the compound was classed as inactive. As for `CN(C)c1ccc(N(C)C)cc1`, the entry is “inactive”. Next, `C=CCCl`: “inactive”. As for `CC(C)N(CCC(C(N)=O)(c1ccccc1)c1ccccn1)C(C)C` (stereo not given), the entry is “inactive”; as for `C[C@H]1CNCCc2ccc(Cl)cc21`, “inactive”; as for `O=S(=O)(Cl)c1ccccc1`, “inactive”. `NC(=O)C(Cl)(Cl)Cl`: the compound was classed as inactive. Next, `CCN(C)N=O`: “inactive”; `CCCCNP(N)(N)=S`: “inactive”. Consider `CCOP(=O)(OCC)O/C(=C/Cl)c1ccc(Cl)cc1Cl`, for which the result was inactive. As for `COP(=O)(OC)O/C(=C/Cl)c1cc(Cl)c(Cl)cc1Cl`, the entry is “inactive”; as for `CCCCCC[N+](=O)[O-]`, “inactive”. Next, `CCOP(=S)(OCC)Oc1nc(Cl)c(Cl)cc1Cl`: “inactive”; `CN1[C@@H]2CC[C@H]1CC(OC(=O)c1cc(Cl)cc(Cl)c1)C2` (stereo not given in full): “inactive”; `NCCCNCCCN`: “inactive”. As for `CCCN(CCC)c1c([N+](=O)[O-])cc(S(C)(=O)=O)cc1[N+](=O)[O-]`, the entry is “inactive”.
